Laboratory results taken from PubChem BioAssay (EPA / NIEHS).
Several values for one entry are separate records, joined by “and”; a condition that tells them apart may be missing. Identical values can stand only once. Results filed as inconclusive are left out. Where a structure was tested more than once in an assay, its records may differ in their call. Activity calls are given as the source filed them. Rule for the calls, unless noted: active = hit-call score of the fitted dose curve at least 0.9, where 1 is the maximum; inactive = score below 0.9.

Columns and labels:
[1] = ACEA_ER_80hr: ACEA Biosciences xCELLigence Real-Time Cell Analysis on Estrogen Receptor Agonism for Proliferation (AID 2282667; active = hit-call score of the fitted dose curve at least 0.9, where 1 is the maximum); conditions: T47D proliferation, impedance (xCELLigence), 80 h
Summary of the method: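 Real-time electrical impedance tracked growth of the human breast line T47D, with the 80 h post-dosing value used. Dosing spanned eight 1:4 steps down from a 100 uM final top concentration, run in duplicate.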

[2] = APR_HepG2_CellCycleArrest_24hr: Apredica 24-hour HepG2 Assay for Cell Cycle Arrest (AID 2282905); conditions: imaging, actives raise or lower the signal;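 note: cell cycle arrest scored as ratio of 2N to 4N nuclear DNA content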
Summary of the method: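 HepG2 cells were exposed to compounds at 0.39–200 uM (ten concentrations, duplicate) in 0.5% v/v DMSO for 24 hr. After formaldehyde fixation and Triton permeabilization, Hoechst 33342-stained nuclei were imaged at 20x; DNA content was quantified, with bidirectional fitting against DMSO.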

[3] = APR_HepG2_NuclearSize_24hr: Apredica 24-hour HepG2 Assay for Nuclear Size (AID 2282907); conditions: high-content imaging, actives raise or lower the signal
Summary of the method: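 HepG2 human liver cells were exposed for 24 hr to compounds at 0.39–200 uM (ten concentrations, duplicate) in 0.5% v/v DMSO. They were then formaldehyde-fixed, Triton-permeabilized and Hoechst 33342-stained, and nuclear diameter was imaged at 20x. Bidirectional fits were made against DMSO.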

[4] = APR_HepG2_CellLoss_24hr: Apredica 24-hour HepG2 Assay for Cell Loss (AID 2282908); conditions: high-content imaging;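 for AC50: fit in both directions so a hit may be cell loss or gain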
Summary of the method: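 Compounds were tested at 0.39–200 uM in duplicate with 0.5% v/v DMSO final. Cells were then fixed in 3.7% formaldehyde, Hoechst 33342 nuclei were imaged at 20x by HCS, and cell number was fitted bidirectionally against DMSO.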

[5] = APR_HepG2_MicrotubuleCSK_24hr: Apredica 24-hour HepG2 Assay for Microtubule CSK Stabilty (AID 2282909); conditions: HepG2 microtubule cytoskeleton imaging, actives raise or lower the signal
Summary of the method: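 HepG2 cells exposed 24 h to compounds at 0.39–200 uM (duplicate, 0.5% v/v DMSO final), then fixed, permeabilized and immunostained for alpha-tubulin with Hoechst 33342. Cytoskeleton imaged at 20x; bidirectional fit versus DMSO baseline.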

[6] = APR_HepG2_MitoticArrest_24hr: Apredica 24-hour HepG2 Assay for Mitotic Arrest (AID 2282910); conditions: high-content imaging, actives raise or lower the signal
Summary of the method: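 HepG2 cells, 24 h exposure at 0.39-200 uM (10 concentrations, duplicate, 0.5% DMSO). Fixed, stained for phospho-histone H3 with Hoechst; imaged by high-content microscopy, bidirectional fit versus DMSO.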

[7] = APR_HepG2_MitoMembPot_24hr: Apredica 24-hour HepG2 Assay for Mitochondrial Membrane Potential (AID 2282911); conditions: imaging, actives raise or lower the signal
Summary of the method: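 Cells are dosed for 24 hr across 0.39 to 200 uM with solvent held at 0.5% DMSO. They are then stained with 250 nM MitoTracker Red CMXRos for 30 min, fixed in 3.7% formaldehyde and imaged.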

[8] = APR_HepG2_MitoMass_24hr: Apredica 24-hour HepG2 Assay for Mitochondrial Mass (AID 2282912); conditions: high-content imaging, actives raise or lower the signal
Summary of the method: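 Human HepG2 liver cells were exposed for 24 hr to compounds at 0.39–200 uM (duplicates, 0.5% v/v DMSO final). They were stained live with 250 nM MitoTracker Red CMXRos for 30 min, fixed in 3.7% formaldehyde, and imaged by HCS fluorescence; signals were fitted bidirectionally against DMSO.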

[9] = APR_HepG2_p53Act_24hr: Apredica 24-hour HepG2 Assay for p53 Activation (AID 2282913); conditions: high-content imaging, actives raise or lower the signal;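 note: p53 protein immunofluorescence averaged per cell in HepG2 with Hoechst nuclei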
Summary of the method: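 Human HepG2 liver cells; 24 hr cpd treatment, 0.39–200 uM, 0.5% DMSO final. Fixed in 3.7% formaldehyde, permeabilized with 0.5% Triton X-100, stained with anti-p53/Cy5 plus Hoechst 33342. Six images per well at 20x; gain or loss vs DMSO.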

[10] = APR_HepG2_CellCycleArrest_72hr: Apredica 72-hour HepG2 Assay for Cell Cycle Arrest (AID 2282914); conditions: high-content imaging, actives raise or lower the signal
Summary of the method: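 Read-out is Hoechst-stained nuclear DNA content measured by automated fluorescence imaging (20x, six images per well), fitted in both directions relative to DMSO. Human HepG2 liver cells received 0.39–200 uM compound for 72 hr at 0.5% v/v DMSO.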

Measured: AC50

c1ccc2cc3c(ccc4ccccc43)cc2c1
active: [1] 11.7 µM and 2.92 µM | [2] 67.6 µM | [4] 48.1 µM | [6] 65.7 µM | [7] 63 µM | [8] 55.8 µM | [9] 103 µM | [10] 17.4 µM
inactive: [1] | [3] | [5]

CCCOc1sc(C(=O)N2CCC(c3cc(CN)ccc3F)CC2)c(C)c1Br
active: [2] 22.3 µM | [4] 6.74 µM | [5] 15.6 µM | [6] 5.77 µM | [7] 7.27 µM
inactive: [1] | [3] | [8] | [10]

OCCC(F)(F)C(F)(F)C(F)(F)C(F)(F)C(F)(F)C(F)(F)F
inactive: all assays above

CC(C)(C)c1ccc(O)c(C(C)(C)C)c1
active: [4] 38.5 µM | [7] 8.96 µM
not listed: [9]
inactive: all other assays above

CC(C)(C)CC(C)(C)c1ccc(O)c(-n2nc3ccccc3n2)c1
inactive: [1] | [3] | [5] | [8]
active: [2] 36.9 µM | [4] 57.1 µM | [6] 48.9 µM | [7] 50.6 µM | [9] 62.6 µM | [10] 26.2 µM

CC(C)(C)c1cc(C(C)(C)C)c(O)c(C(C)(C)C)c1
active: [1] 10.6 µM
not listed: [9]
inactive: all other assays above

O=c1c(-c2ccc(O)cc2)coc2cc(O)ccc12
active: [1] 330 nM and 318 nM and 427 nM
not listed: [9]
inactive: all other assays above

c1ccc2c(c1)ccc1ccccc12
inactive: all assays above

NC(=O)N1C(=O)C(C(=O)c2cc(Cl)cs2)c2cc(F)c(Cl)cc21 (centres undefined)
active: [4] 98.8 µM | [5] 75.3 µM | [6] 84.7 µM | [8] 107 µM | [10] 96.9 µM
inactive: [1] | [2] | [3] | [7]

CCCCCCCCCCCCN1CCCC1=O
inactive: [1] | [5] | [7]
active: [2] 53.5 µM | [3] 75.3 µM | [4] 47.4 µM | [6] 68.7 µM | [8] 51 µM | [10] 42.6 µM

CCCCCCCCCCCCCCCS(=O)(=O)Oc1ccccc1
not listed: [9]
inactive: all other assays above

Cc1cc(CCN2CCN(c3nsc4ccccc34)CC2)cc2c1NC(=O)CC2(C)C
active: [4] 28.6 µM | [6] 15.7 µM | [8] 22.2 µM
not listed: [9]
inactive: all other assays above

NC(=O)N(O)[C@@H]1C=C[C@H](Oc2cccc(Oc3ccc(F)cc3)c2)C1
active: [4] 107 µM | [5] 93 µM | [7] 32.9 µM
not listed: [9]
inactive: all other assays above

Cc1ccc(S(=O)(=O)O)c(C)c1
inactive: [1]

OC1CCCCC1
inactive: all assays above

FC(F)(I)C(F)(F)C(F)(F)C(F)(F)C(F)(F)C(F)(F)I
active: [1] 6.86 nM and 252 nM

OCCC(F)(F)C(F)(F)C(F)(F)C(F)(F)C(F)(F)C(F)(F)C(F)(F)C(F)(F)F
active: [2] 17.6 µM | [3] 75 µM | [4] 27.8 µM | [5] 23.1 µM | [6] 24.1 µM | [8] 29.9 µM | [9] 25.1 µM | [10] 14.7 µM
inactive: [1] | [7]
